# Measurements as given in PMC8384837, “Expanding the binding specificity for RNA recognition by a PUF domain”.
# Columns and labels:
# Assay in all cases: yeast three-hybrid, YBZ-1, SC-Leu-His + 0.5 mM 3-AT, 4 days
# Details in all cases: tags: N-Gal4 AD-HA kept; label: inside an RPR1-promoter hybrid RNA with tandem MS2 sites; ssRNA
# PUM1 PUF domain R2-LWS = PUM1 PUF domain R2-LWS (Homo sapiens, UniProt Q14671 828-1176, N899L;Y900W;Q903S)
# Summary of the method: (§1)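 Each repeat of the Pumilio-1 PUF domain was randomized at its three base-contacting residues, and these libraries were co-expressed from a centromeric plasmid with matching RNA elements in strain YBZ-1. After four days on SC-Leu (input) or SC-Leu-His + 0.5 mM 3-AT (selection), the repeat regions were PCR-amplified and Illumina-sequenced. The interaction score compares variant frequency between input and selection as a log change, computed in log2 with a pseudocount of 1 for absent variants.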
# PUM1 PUF domain R8-RWG = PUM1 PUF domain R8-RWG (Homo sapiens, UniProt Q14671 828-1176, N1122R;Y1123W;Q1126G)
# Summary of the method: as §1
# PUM1 PUF domain R8-CHP = PUM1 PUF domain R8-CHP (Homo sapiens, UniProt Q14671 828-1176, N1122C;Y1123H;Q1126P)
# Summary of the method: as §1
# PUM1 PUF domain R8-RQR = PUM1 PUF domain R8-RQR (Homo sapiens, UniProt Q14671 828-1176, N1122R;Y1123Q;Q1126R)
# Summary of the method: as §1
# PUM1 PUF domain R8-AWK = PUM1 PUF domain R8-AWK (Homo sapiens, UniProt Q14671 828-1176, N1122A;Y1123W;Q1126K)
# Summary of the method: as §1
# PUM1 PUF domain R1-RWS = PUM1 PUF domain R1-RWS (Homo sapiens, UniProt Q14671 828-1176, S863R;R864W;Q867S)
# Sequence of PUM1 PUF domain R1-RWS (Q14671 828-1176 S863R/R864W/Q867S): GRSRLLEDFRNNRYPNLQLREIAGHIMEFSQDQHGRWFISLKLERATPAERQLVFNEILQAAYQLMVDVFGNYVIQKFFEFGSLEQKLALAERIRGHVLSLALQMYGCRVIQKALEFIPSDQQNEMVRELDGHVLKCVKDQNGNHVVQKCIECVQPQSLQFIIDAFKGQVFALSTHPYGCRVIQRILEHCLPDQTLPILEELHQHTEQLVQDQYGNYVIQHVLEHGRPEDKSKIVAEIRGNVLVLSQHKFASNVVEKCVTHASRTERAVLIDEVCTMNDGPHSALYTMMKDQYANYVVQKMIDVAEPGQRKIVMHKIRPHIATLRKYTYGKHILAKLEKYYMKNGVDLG
# Summary of the method: as §1
# PUM1 PUF domain R1-RGT = PUM1 PUF domain R1-RGT (Homo sapiens, UniProt Q14671 828-1176, S863R;R864G;Q867T)
# Sequence of PUM1 PUF domain R1-RGT (Q14671 828-1176 S863R/R864G/Q867T): as the sequence (Q14671 828-1176 S863R/R864W/Q867S) above, with W37G, S40T counted along it
# Summary of the method: as §1
# PUM1 PUF domain R5-RNE = PUM1 PUF domain R5-RNE (Homo sapiens, UniProt Q14671 828-1176, C1007R;R1008N;Q1011E)
# Summary of the method: as §1
# PUM1 PUF domain R5-RGG = PUM1 PUF domain R5-RGG (Homo sapiens, UniProt Q14671 828-1176, C1007R;R1008G;Q1011G)
# Summary of the method: as §1
# PUM1 PUF domain R1-KFR = PUM1 PUF domain R1-KFR (Homo sapiens, UniProt Q14671 828-1176, S863K;R864F;Q867R)
# Summary of the method: as §1
# PUM1 PUF domain R1-MGR = PUM1 PUF domain R1-MGR (Homo sapiens, UniProt Q14671 828-1176, S863M;R864G;Q867R)
# Summary of the method: as §1
# PUM1 PUF domain R7-QTR = PUM1 PUF domain R7-QTR (Homo sapiens, UniProt Q14671 828-1176, S1079Q;N1080T;E1083R)
# Summary of the method: as §1
# PUM1 PUF domain R7-RGY = PUM1 PUF domain R7-RGY (Homo sapiens, UniProt Q14671 828-1176, S1079R;N1080G;E1083Y)
# Summary of the method: as §1
# PUM1 PUF domain R4-ERC = PUM1 PUF domain R4-ERC (Homo sapiens, UniProt Q14671 828-1176, N971E;H972R;Q975C)
# Summary of the method: as §1
# PUM1 PUF domain R1-TVR = PUM1 PUF domain R1-TVR (Homo sapiens, UniProt Q14671 828-1176, S863T;R864V;Q867R)
# Summary of the method: as §1
# PUM1 PUF domain R5-SVG = PUM1 PUF domain R5-SVG (Homo sapiens, UniProt Q14671 828-1176, C1007S;R1008V;Q1011G)
# Summary of the method: as §1
# PUM1 PUF domain R3-LSV = PUM1 PUF domain R3-LSV (Homo sapiens, UniProt Q14671 828-1176, C935L;R936S;Q939V)
# Summary of the method: as §1
# PUM1 PUF domain R3-LWN = PUM1 PUF domain R3-LWN (Homo sapiens, UniProt Q14671 828-1176, C935L;R936W;Q939N)
# Summary of the method: as §1
# PUM1 PUF domain R3-CPG = PUM1 PUF domain R3-CPG (Homo sapiens, UniProt Q14671 828-1176, R936P;Q939G)
# Summary of the method: as §1
# PUM1 PUF domain R6-GYQ = biological target: T1, PUM1 PUF domain R6-GYQ (Homo sapiens, UniProt Q14671 828-1176, N1043G)
# T1 sequence: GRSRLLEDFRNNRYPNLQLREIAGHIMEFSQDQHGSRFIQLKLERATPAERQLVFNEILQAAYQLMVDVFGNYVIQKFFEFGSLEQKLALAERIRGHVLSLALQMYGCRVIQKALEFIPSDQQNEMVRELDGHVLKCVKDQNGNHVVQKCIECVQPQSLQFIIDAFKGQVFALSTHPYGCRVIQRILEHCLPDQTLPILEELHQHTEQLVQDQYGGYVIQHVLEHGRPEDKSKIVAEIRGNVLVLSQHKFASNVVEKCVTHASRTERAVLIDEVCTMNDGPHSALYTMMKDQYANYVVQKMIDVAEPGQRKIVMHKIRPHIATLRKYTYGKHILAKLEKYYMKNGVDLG
# Summary of the method: as §1
sequence,measurement,setting,value
GGCUAGAACUAGUGGAUCCCCCGGCGCCCGGCGGCUCGAGCCCGGGUAAGUGUAAAAAGUCUGCAUGCCGCCGGGCGCCAUGCCUGCAGGUCGACUCUAGAAAACAUG,binding signal,PUM1 PUF domain R2-LWS,7.72 log2 enrichment (interaction score)
GGCUAGAACUAGUGGAUCCCCCGGCGCCCGGCGGCUCGAGCCCGGGUAAGCGUAAAUAGUCUGCAUGCCGCCGGGCGCCAUGCCUGCAGGUCGACUCUAGAAAACAUG,binding signal,PUM1 PUF domain R8-RWG,6.94 log2 enrichment (interaction score)
same,binding signal,PUM1 PUF domain R8-CHP,2.6 log2 enrichment (interaction score)
same,binding signal,PUM1 PUF domain R8-RQR,3.05 log2 enrichment (interaction score)
same,binding signal,PUM1 PUF domain R8-AWK,4.69 log2 enrichment (interaction score)
GGCUAGAACUAGUGGAUCCCCCGGCGCCCGGCGGCUCGAGCCCGGGUAAGUGUAAAUGGUCUGCAUGCCGCCGGGCGCCAUGCCUGCAGGUCGACUCUAGAAAACAUG,binding signal,PUM1 PUF domain R1-RWS,1.65 log2 enrichment (interaction score)
same,binding signal,PUM1 PUF domain R1-RGT,1.3 log2 enrichment (interaction score)
GGCUAGAACUAGUGGAUCCCCCGGCGCCCGGCGGCUCGAGCCCGGGUAAGUGUCAAUAGUCUGCAUGCCGCCGGGCGCCAUGCCUGCAGGUCGACUCUAGAAAACAUG,binding signal,PUM1 PUF domain R5-RNE,2.14 log2 enrichment (interaction score)
same,binding signal,PUM1 PUF domain R5-RGG,2.8 log2 enrichment (interaction score)
GGCUAGAACUAGUGGAUCCCCCGGCGCCCGGCGGCUCGAGCCCGGGUAAGUGUAAAUUGUCUGCAUGCCGCCGGGCGCCAUGCCUGCAGGUCGACUCUAGAAAACAUG,binding signal,PUM1 PUF domain R1-KFR,3.96 log2 enrichment (interaction score)
same,binding signal,PUM1 PUF domain R1-RWS,3.86 log2 enrichment (interaction score)
same,binding signal,PUM1 PUF domain R1-MGR,2.75 log2 enrichment (interaction score)
same,binding signal,PUM1 PUF domain R1-RGT,4.56 log2 enrichment (interaction score)
GGCUAGAACUAGUGGAUCCCCCGGCGCCCGGCGGCUCGAGCCCGGGUAAGUUUAAAUAGUCUGCAUGCCGCCGGGCGCCAUGCCUGCAGGUCGACUCUAGAAAACAUG,binding signal,PUM1 PUF domain R7-QTR,2.39 log2 enrichment (interaction score)
same,binding signal,PUM1 PUF domain R7-RGY,2.43 log2 enrichment (interaction score)
GGCUAGAACUAGUGGAUCCCCCGGCGCCCGGCGGCUCGAGCCCGGGUAAGUGUAAAGAGUCUGCAUGCCGCCGGGCGCCAUGCCUGCAGGUCGACUCUAGAAAACAUG,binding signal,PUM1 PUF domain R2-LWS,4.16 log2 enrichment (interaction score)
GGCUAGAACUAGUGGAUCCCCCGGCGCCCGGCGGCUCGAGCCCGGGUAAGUGUACAUAGUCUGCAUGCCGCCGGGCGCCAUGCCUGCAGGUCGACUCUAGAAAACAUG,binding signal,PUM1 PUF domain R4-ERC,0.16 log2 enrichment (interaction score)
GGCUAGAACUAGUGGAUCCCCCGGCGCCCGGCGGCUCGAGCCCGGGUAAGUGUAAAUCGUCUGCAUGCCGCCGGGCGCCAUGCCUGCAGGUCGACUCUAGAAAACAUG,binding signal,PUM1 PUF domain R1-TVR,3.55 log2 enrichment (interaction score)
same,binding signal,PUM1 PUF domain R1-RWS,2.83 log2 enrichment (interaction score)
same,binding signal,PUM1 PUF domain R1-MGR,1.49 log2 enrichment (interaction score)
same,binding signal,PUM1 PUF domain R1-RGT,5.04 log2 enrichment (interaction score)
GGCUAGAACUAGUGGAUCCCCCGGCGCCCGGCGGCUCGAGCCCGGGUAAGUGUGAAUAGUCUGCAUGCCGCCGGGCGCCAUGCCUGCAGGUCGACUCUAGAAAACAUG,binding signal,PUM1 PUF domain R5-SVG,2.82 log2 enrichment (interaction score)
GGCUAGAACUAGUGGAUCCCCCGGCGCCCGGCGGCUCGAGCCCGGGUAAGUGUAAUUAGUCUGCAUGCCGCCGGGCGCCAUGCCUGCAGGUCGACUCUAGAAAACAUG,binding signal,PUM1 PUF domain R3-LSV,2.26 log2 enrichment (interaction score)
same,binding signal,PUM1 PUF domain R3-LWN,4 log2 enrichment (interaction score)
GGCUAGAACUAGUGGAUCCCCCGGCGCCCGGCGGCUCGAGCCCGGGUAAGUGUUAAUAGUCUGCAUGCCGCCGGGCGCCAUGCCUGCAGGUCGACUCUAGAAAACAUG,binding signal,PUM1 PUF domain R5-RNE,3.73 log2 enrichment (interaction score)
same,binding signal,PUM1 PUF domain R5-RGG,2.55 log2 enrichment (interaction score)
GGCUAGAACUAGUGGAUCCCCCGGCGCCCGGCGGCUCGAGCCCGGGUAAGUGUAAAUAGUCUGCAUGCCGCCGGGCGCCAUGCCUGCAGGUCGACUCUAGAAAACAUG,binding signal,PUM1 PUF domain R2-LWS,2.23 log2 enrichment (interaction score)
same,binding signal,PUM1 PUF domain R8-RWG,5.92 log2 enrichment (interaction score)
same,binding signal,PUM1 PUF domain R8-CHP,0.7 log2 enrichment (interaction score)
same,binding signal,PUM1 PUF domain R4-ERC,4.37 log2 enrichment (interaction score)
same,binding signal,PUM1 PUF domain R3-CPG,2.95 log2 enrichment (interaction score)
same,binding signal,PUM1 PUF domain R8-RQR,0.6 log2 enrichment (interaction score)
same,binding signal,PUM1 PUF domain R8-AWK,5.21 log2 enrichment (interaction score)
same,binding signal,PUM1 PUF domain R6-GYQ,3.62 log2 enrichment (interaction score)
GGCUAGAACUAGUGGAUCCCCCGGCGCCCGGCGGCUCGAGCCCGGGUAAGUGUAAGUAGUCUGCAUGCCGCCGGGCGCCAUGCCUGCAGGUCGACUCUAGAAAACAUG,binding signal,PUM1 PUF domain R3-LSV,3.37 log2 enrichment (interaction score)
